Reference: PubChem BioAssay (NCATS)
Records with an inconclusive call do not appear. Active and inactive are the calls of the source. The call rests on the fitted dose curve; in most records, active means well fitted inhibition curve with a large enough effect; inconclusive means small, poorly fitted or top-dose-only effect; inactive means flat fitted curve, though single readings scatter.

Assays:
[1] = qHTS profiling for inhibitors of Plasmodium falciparum proliferation (AID 504749); further: nearly all actives have a fitted effect of over 60% in size;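 on activity, negative = inhibition: 0% = DMSO vehicle and full inhibition = artemisinin control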; conditions: P. falciparum in erythrocytes, SYBR Green DNA, 72 h
Method in brief: (§1)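 SYBR Green fluorescence of parasite DNA, read after lysis and overnight dark incubation, measured growth over 72 h in erythrocyte culture at 0.3% parasitemia and 2.5% hematocrit. Data normalised to DMSO and 0.29 uM artemisinin, with plate-drift correction.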

3D7 = assay: as above; conditions: P. falciparum in erythrocytes, SYBR Green DNA, 72 h; series mostly up to 28.7 µM
Method in brief: as §1

7G8 = assay: as above; conditions: P. falciparum in erythrocytes, SYBR Green DNA, 72 h; series mostly up to 28.7 µM
Method in brief: as §1

AA1029 = assay: as above; conditions: P. falciparum in erythrocytes, SYBR Green DNA, 72 h; series mostly up to 28.7 µM
Method in brief: as §1

AS120 = assay: as above; conditions: P. falciparum in erythrocytes, SYBR Green DNA, 72 h; series mostly up to 28.7 µM
Method in brief: as §1

ATS189 = assay: as above; conditions: P. falciparum in erythrocytes, SYBR Green DNA, 72 h; series mostly up to 28.7 µM
Method in brief: as §1

ATS95 = assay: as above; conditions: P. falciparum in erythrocytes, SYBR Green DNA, 72 h; series mostly up to 28.7 µM
Method in brief: as §1

C2A = assay: as above; conditions: P. falciparum in erythrocytes, SYBR Green DNA, 72 h; series mostly up to 28.7 µM
Method in brief: as §1

CP185 = assay: as above; conditions: P. falciparum in erythrocytes, SYBR Green DNA, 72 h; series mostly up to 28.7 µM
Method in brief: as §1

CP191 = assay: as above; conditions: P. falciparum in erythrocytes, SYBR Green DNA, 72 h; series mostly up to 28.7 µM
Method in brief: as §1

CP192 = assay: as above; conditions: P. falciparum in erythrocytes, SYBR Green DNA, 72 h; series mostly up to 28.7 µM
Method in brief: as §1

CP194 = assay: as above; conditions: P. falciparum in erythrocytes, SYBR Green DNA, 72 h; series mostly up to 28.7 µM
Method in brief: as §1

CP201 = assay: as above; conditions: P. falciparum in erythrocytes, SYBR Green DNA, 72 h; series mostly up to 28.7 µM
Method in brief: as §1

CP203 = assay: as above; conditions: P. falciparum in erythrocytes, SYBR Green DNA, 72 h; series mostly up to 28.7 µM
Method in brief: as §1

CP211 = assay: as above; conditions: P. falciparum in erythrocytes, SYBR Green DNA, 72 h; series mostly up to 28.7 µM
Method in brief: as §1

CP217 = assay: as above; conditions: P. falciparum in erythrocytes, SYBR Green DNA, 72 h; series mostly up to 28.7 µM
Method in brief: as §1

CP215 = assay: as above; conditions: P. falciparum in erythrocytes, SYBR Green DNA, 72 h; series mostly up to 28.7 µM
Method in brief: as §1

[2] = at 28.7 µM (top of the series), parasite line A
[3] = at 28.7 µM (top of the series), parasite line B
[4] = at 12.8 µM (top of the series), parasite line A
[5] = at 12.8 µM (top of the series), parasite line B
Potency means the concentration at half of the fitted maximal effect.

O=C(Nc1ccc([N+](=O)[O-])cc1)Nc1ccc([N+](=O)[O-])cc1
active: Potency (3D7) 7.08 µM | Potency (7G8) 1.41 µM
inactive: activity, negative = inhibition [1, 2] 3.88% | activity, negative = inhibition [1, 3] -6.66% | Potency (AA1029) | Potency (AS120) | Potency (ATS189) | Potency (ATS95) | Potency (C2A) | Potency (CP185) | Potency (CP191) | Potency (CP192) | Potency (CP194) | Potency (CP201) | Potency (CP203) | Potency (CP211) | Potency (CP217)

O=C1C(CCS(=O)c2ccccc2)C(=O)N(c2ccccc2)N1c1ccccc1 (stereo not drawn)
inactive: activity, negative = inhibition [1, 4] -4.48% | activity, negative = inhibition [1, 5] 5.16% | Potency (3D7) | Potency (7G8) | Potency (AA1029) | Potency (AS120) | Potency (ATS189) | Potency (ATS95) | Potency (C2A) | Potency (CP185) | Potency (CP191) | Potency (CP192) | Potency (CP194) | Potency (CP201) | Potency (CP203) | Potency (CP211) | Potency (CP217)

CCCCCCCCCCCCCCCCO
inactive: activity, negative = inhibition [1, 2] 1.6% | activity, negative = inhibition [1, 3] 8.58% | Potency (3D7) | Potency (7G8) | Potency (AA1029) | Potency (AS120) | Potency (ATS95) | Potency (C2A) | Potency (CP185) | Potency (CP191) | Potency (CP192) | Potency (CP194) | Potency (CP201) | Potency (CP203) | Potency (CP211) | Potency (CP215) | Potency (CP217)

O=C(O)c1ccc(S(=O)(=O)N(Cl)Cl)cc1
inactive: activity, negative = inhibition [1, 2] -4.58% | activity, negative = inhibition [1, 3] 5.75% | Potency (3D7) | Potency (7G8) | Potency (AA1029) | Potency (AS120) | Potency (ATS189) | Potency (ATS95) | Potency (C2A) | Potency (CP185) | Potency (CP191) | Potency (CP192) | Potency (CP194) | Potency (CP203) | Potency (CP211) | Potency (CP215) | Potency (CP217)

NS(=O)(=O)Cc1noc2ccccc12
inactive: activity, negative = inhibition [1, 2] 6.43% | activity, negative = inhibition [1, 3] 4.66% | Potency (3D7) | Potency (AA1029) | Potency (AS120) | Potency (ATS189) | Potency (ATS95) | Potency (C2A) | Potency (CP185) | Potency (CP191) | Potency (CP192) | Potency (CP194) | Potency (CP201) | Potency (CP203) | Potency (CP211) | Potency (CP215) | Potency (CP217)

COc1ccc(C(Cl)=C(c2ccc(OC)cc2)c2ccc(OC)cc2)cc1
active: Potency ([1]; parasite line A) 3.98 µM | Potency ([1]; parasite line B) 3.98 µM | Potency (AA1029) 6.31 µM | Potency (AS120) 3.55 µM | Potency (ATS189) 2.82 µM | Potency (ATS95) 11.2 µM | Potency (C2A) 3.98 µM | Potency (CP191) 12.6 µM | Potency (CP217) 11.2 µM
inactive: Potency (CP192) | Potency (CP194) | Potency (CP201) | Potency (CP203) | Potency (CP211) | Potency (CP215)

CCOCCn1c(N2CCCN(C)CC2)nc2ccccc21
inactive: activity, negative = inhibition [1, 2] 7.9% | activity, negative = inhibition [1, 3] 8.28% | Potency (3D7) | Potency (AS120) | Potency (ATS95) | Potency (C2A) | Potency (CP185) | Potency (CP191) | Potency (CP192) | Potency (CP201) | Potency (CP211) | Potency (CP215) | Potency (CP217)

O=C(Oc1cccc2cccnc12)c1ccccc1
inactive: activity, negative = inhibition [1, 2] 5.84% | activity, negative = inhibition [1, 3] -15.2% | Potency (3D7) | Potency (AA1029) | Potency (AS120) | Potency (ATS189) | Potency (ATS95) | Potency (C2A) | Potency (CP185) | Potency (CP191) | Potency (CP192) | Potency (CP194) | Potency (CP201) | Potency (CP203) | Potency (CP211) | Potency (CP215) | Potency (CP217)

CCCCc1cc2ccccc2c(OCCN(C)C)n1
inactive: activity, negative = inhibition [1, 4] 8.06% | activity, negative = inhibition [1, 5] 4.66% | Potency (3D7) | Potency (AA1029) | Potency (AS120) | Potency (ATS189) | Potency (ATS95) | Potency (C2A) | Potency (CP185) | Potency (CP191) | Potency (CP192) | Potency (CP194) | Potency (CP201) | Potency (CP203) | Potency (CP211) | Potency (CP217)

CC(C)=CCOc1ccc(/C=C/C(=O)c2ccc(OCC=C(C)C)cc2OCC(=O)O)cc1
inactive: activity, negative = inhibition [1, 2] -9.12% | activity, negative = inhibition [1, 3] -8.65% | Potency (3D7) | Potency (AA1029) | Potency (AS120) | Potency (ATS189) | Potency (ATS95) | Potency (C2A) | Potency (CP185) | Potency (CP191) | Potency (CP192) | Potency (CP201) | Potency (CP203) | Potency (CP211) | Potency (CP217)

NC(=O)n1c(O)c(C(=O)c2cccs2)c2cc(Cl)ccc21
inactive: activity, negative = inhibition [1, 2] 5.54% | activity, negative = inhibition [1, 3] -6.01% | Potency (3D7) | Potency (AA1029) | Potency (AS120) | Potency (ATS189) | Potency (ATS95) | Potency (C2A) | Potency (CP185) | Potency (CP191) | Potency (CP192) | Potency (CP194) | Potency (CP201) | Potency (CP203) | Potency (CP211) | Potency (CP215) | Potency (CP217)

CN(C)C(=O)Nc1ccc(Cl)c(Cl)c1
inactive: activity, negative = inhibition [1, 2] -1.54% | activity, negative = inhibition [1, 3] -6.86% | Potency (ATS189) | Potency (ATS95) | Potency (CP185) | Potency (CP192)

CCN(CC)CCOc1ccccc1C(=O)CCc1ccccc1
inactive: activity, negative = inhibition [1, 2] 2.97% | activity, negative = inhibition [1, 3] -13.2% | Potency (3D7) | Potency (C2A) | Potency (CP191) | Potency (CP192)

CCOC(=O)C(C#N)=C(c1ccccc1)c1ccccc1
inactive: activity, negative = inhibition [1, 2] 12.2% | activity, negative = inhibition [1, 3] -2.15% | Potency (3D7) | Potency (AA1029) | Potency (AS120) | Potency (ATS189) | Potency (ATS95) | Potency (C2A) | Potency (CP185) | Potency (CP191) | Potency (CP194) | Potency (CP201) | Potency (CP203) | Potency (CP211) | Potency (CP215) | Potency (CP217)

Cc1cc(-c2ccccc2)nnc1NCCN1CCOCC1
inactive: activity, negative = inhibition [1, 2] 6.44% | activity, negative = inhibition [1, 3] 8.72% | Potency (3D7) | Potency (AA1029) | Potency (AS120) | Potency (ATS189) | Potency (ATS95) | Potency (C2A) | Potency (CP185) | Potency (CP191) | Potency (CP192) | Potency (CP194) | Potency (CP201) | Potency (CP203) | Potency (CP211) | Potency (CP215) | Potency (CP217)
